Growth data for nine molecules are collected here from PubChem BioAssay (NCI).

Experiment in all cases: NCI-60 one-dose screen, 48 h (100 = growth as untreated, 0 = no growth, -100 = all killed)
One assay deals with HCT-15 colon. As to conditions: 10 µM unless noted.
The subject of another assay is HT29 colon. As to conditions: 10 µM unless noted.
The test system of the next assay is SNB-75 CNS. As to conditions: 10 µM unless noted.
The test system of another assay is SNB-19 CNS. As to conditions: 10 µM unless noted.
The test system of a further assay is U251 CNS. The note with it: 10 µM unless noted.
In another assay the test system is PC-3 prostate. The note with it: 10 µM unless noted.
Another assay deals with SK-MEL-5 melanoma. As to conditions: 10 µM unless noted.
The test system of the next assay is UACC-62 melanoma. The note with it: 10 µM unless noted.
The next assay relates to LOX IMVI melanoma. The note with it: 10 µM unless noted.
A further assay concerns SK-MEL-28 melanoma. As to conditions: 10 µM unless noted.
A further assay relates to SK-MEL-2 melanoma. As to conditions: 10 µM unless noted.
A further assay concerns EKVX NSCLC. The note with it: 10 µM.
A further assay concerns SN12C renal. The note with it: 10 µM unless noted.
In the next assay the test system is UO-31 renal. The note with it: 10 µM unless noted.
Another assay has as its system TK-10 renal. The note with it: 10 µM unless noted.
For a further assay, the system named is CAKI-1 renal. As to conditions: 10 µM unless noted.
For the next assay, the system named is A498 renal. As to conditions: 10 µM unless noted.
For a further assay, the system named is CCRF-CEM leukemia. The note with it: 10 µM.
The test system of the next assay is MOLT-4 leukemia. The note with it: 10 µM unless noted.
In the next assay the test system is ACHN renal. As to conditions: 10 µM unless noted.

The panel holds about 83,000 compounds, 20% with a hit somewhere; the sample as a whole holds those more often.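 Step 1: grow cells in 96-well plates. Step 2: add test compound at a single concentration. Step 3: incubate 48 h. Step 4: record percent growth.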 Unmarked numbers belong to inactive results. Activity calls are given as the source filed them. How the source made its calls: active means growth percent below 10; inactive means the rest.

On to `CC(C)(C)C(=O)CCCCCCCC/C=C/CCCC(O)c1ccco1` (centres undefined), for which the growth was 118% with HCT-15 colon; 107% with HT29 colon; 101% in the assay with SNB-75 CNS; 109% in the assay with SNB-19 CNS; 105% in the assay with U251 CNS; 102% with PC-3 prostate. Also, the growth in the assay on SK-MEL-5 melanoma was 107%; with UACC-62 melanoma, 95.2%; in the assay with LOX IMVI melanoma, 102%; in the assay with SK-MEL-28 melanoma it was 106%; in the assay on SK-MEL-2 melanoma it was 105%; with EKVX NSCLC it was 102%. Besides, the growth is 110% in the assay on SN12C renal; 98.3% with UO-31 renal; 105% with TK-10 renal; 110% in the assay with CAKI-1 renal; 109% in the assay with A498 renal; -44.3% (active) with CCRF-CEM leukemia. The growth with MOLT-4 leukemia is 76.1%.

Consider `N/C(=N\O)c1ccncc1`, for which the growth in the assay with HCT-15 colon is 100%; with HT29 colon it was 101%; in the assay on SNB-75 CNS, 86.7%; in the assay on SNB-19 CNS, 104%; with U251 CNS, 106%; with PC-3 prostate, 102%. Further, the growth in the assay with SK-MEL-5 melanoma is 113%; in the assay on UACC-62 melanoma, 98.1%; in the assay with LOX IMVI melanoma it was 96.2%; in the assay on SK-MEL-28 melanoma, 109%; in the assay on SK-MEL-2 melanoma it was 100%; in the assay on EKVX NSCLC, 98.9%. The growth with SN12C renal is 106%; in the assay with UO-31 renal it was 88%; in the assay with TK-10 renal it was 95.8%; in the assay on CCRF-CEM leukemia, 106%; in the assay with MOLT-4 leukemia it was 114%.

For the molecule `Oc1ccc(CN(Cc2ccc(C(F)(F)F)cc2)Cc2ccc(O)c3ncccc23)c2cccnc12`, the growth with HCT-15 colon is 20.5%; in the assay on HT29 colon, 11.3%; in the assay on SNB-75 CNS, 33.5%; in the assay with SNB-19 CNS, 30.8%; in the assay with U251 CNS, 1.77% (active); in the assay on PC-3 prostate, 12.9%. The growth in the assay with SK-MEL-5 melanoma was -32.6% (active); in the assay on UACC-62 melanoma, -21.3% (active); in the assay on LOX IMVI melanoma, 18.7%; in the assay on SK-MEL-28 melanoma it was 32.3%; with SK-MEL-2 melanoma, 24.5%; with EKVX NSCLC, 19%. The growth in the assay with UO-31 renal was 4.59% (active); with TK-10 renal, 14.7%; in the assay with ACHN renal it was 9.38% (active); in the assay on CAKI-1 renal, 5.6% (active); in the assay on A498 renal, 41.6%; with CCRF-CEM leukemia, 8.17% (active). In addition, the growth in the assay with MOLT-4 leukemia is 10.4%.

As to `CC(C)(C)C(=O)OCOP(=O)(OCOC(=O)C(C)(C)C)C1CC(O)N(O)C1=O` (centres undefined), the growth was 34.7% in the assay with HCT-15 colon; 6.67% (active) in the assay with HT29 colon; 51.2% in the assay with SNB-75 CNS; 16.1% with SNB-19 CNS; 6.74% (active) in the assay on U251 CNS; 58.9% in the assay on PC-3 prostate. Moreover, the growth with SK-MEL-5 melanoma was 58.4%; with UACC-62 melanoma it was 9.68% (active); in the assay with LOX IMVI melanoma, 30.4%; in the assay on SK-MEL-28 melanoma, 8.22% (active); with SK-MEL-2 melanoma, 45.9%; in the assay with EKVX NSCLC, 66%. For the same molecule, the growth in the assay on SN12C renal is 11.6%; in the assay on UO-31 renal it was 18.6%; with TK-10 renal, 63.6%; with ACHN renal, 42.7%; with CCRF-CEM leukemia, 4.09% (active); with MOLT-4 leukemia, 24.5%.

Take `O=C(Oc1ccccc1)c1ccccc1Cl`: the growth in the assay with HCT-15 colon was 98%; in the assay on HT29 colon it was 118%; in the assay on SNB-75 CNS it was 89.6%; in the assay on SNB-19 CNS, 104%; in the assay on U251 CNS, 98.5%; in the assay on PC-3 prostate it was 95%. For the same molecule, the growth with SK-MEL-5 melanoma is 104%; in the assay on UACC-62 melanoma, 107%; in the assay with LOX IMVI melanoma, 107%; in the assay with SK-MEL-28 melanoma, 107%; in the assay with SK-MEL-2 melanoma, 123%; with EKVX NSCLC, 99.6%. The growth with SN12C renal was 107%; with UO-31 renal it was 96.7%; in the assay on TK-10 renal, 111%; with ACHN renal it was 102%; in the assay on CCRF-CEM leukemia, -11.9% (active); with MOLT-4 leukemia it was 110%.

For `CCOC(=O)C1=C(C(F)(F)F)NC(=O)NC1CN1C(=O)c2ccccc2C1=O` (centres undefined), the growth was 123% in the assay on HCT-15 colon; 113% in the assay on HT29 colon; 98.4% in the assay on SNB-75 CNS; 111% in the assay with SNB-19 CNS; 107% with U251 CNS; 92% in the assay on PC-3 prostate. Moreover, the growth in the assay on SK-MEL-5 melanoma is 111%; in the assay with UACC-62 melanoma, 92.9%; with LOX IMVI melanoma, 111%; in the assay with SK-MEL-28 melanoma it was 113%; in the assay on SK-MEL-2 melanoma, 109%; in the assay on EKVX NSCLC, 104%. Also, the growth with SN12C renal is 104%; in the assay with UO-31 renal, 102%; with TK-10 renal, 122%; with CAKI-1 renal it was 114%; with A498 renal it was 118%; in the assay with CCRF-CEM leukemia, -21.1% (active). In the assay with MOLT-4 leukemia, the growth is 70.5%.

On to `COC(=O)/C=C/c1cc(O)c2oc(-c3ccc(O)c(O)c3)c(C(=O)OC)c2c1`, for which the growth in the assay on HCT-15 colon is 14.1%; in the assay with HT29 colon, 59.8%; in the assay on SNB-75 CNS, 7.74% (active); with SNB-19 CNS it was 31.7%; with U251 CNS it was 18.1%; with PC-3 prostate it was 11.4%. Also, the growth is -13.3% (active) with SK-MEL-5 melanoma; 36.6% with UACC-62 melanoma; 19.1% in the assay on LOX IMVI melanoma; 57.2% in the assay with SK-MEL-28 melanoma; 43% in the assay on SK-MEL-2 melanoma; 49.7% in the assay on EKVX NSCLC. Further, the growth with SN12C renal is 34.4%; with UO-31 renal, 22.6%; in the assay with TK-10 renal, 46.7%; in the assay on CAKI-1 renal, 19.9%; in the assay with A498 renal, 18.2%; in the assay with CCRF-CEM leukemia, 3.32% (active). Also, the growth in the assay with MOLT-4 leukemia was 19.2%.

In the case of `Nc1ccc(N=Nc2ccccc2)c2cc(S(=O)(=O)O)ccc12`, the growth is 104% in the assay with HCT-15 colon; 94.6% in the assay on HT29 colon; 82.5% in the assay with SNB-75 CNS; 101% in the assay on SNB-19 CNS; 101% in the assay with U251 CNS; 96% in the assay with PC-3 prostate. Moreover, the growth with SK-MEL-5 melanoma was 107%; in the assay with UACC-62 melanoma, 103%; in the assay with LOX IMVI melanoma, 97.7%; with SK-MEL-28 melanoma, 118%; with SK-MEL-2 melanoma, 91.1%; with EKVX NSCLC it was 105%. The growth in the assay with SN12C renal is 108%; in the assay with UO-31 renal it was 86.7%; in the assay with TK-10 renal, 92.9%; in the assay on ACHN renal, 104%; with CCRF-CEM leukemia, 99.9%; with MOLT-4 leukemia, 106%.

With `CC(=N\N=C(N)N)/C(=N/N=C(N)N)c1ccccc1`, the growth is 103% in the assay on HCT-15 colon; 42.7% in the assay with HT29 colon; 88.4% in the assay with SNB-75 CNS; 68% with SNB-19 CNS; 80.7% with U251 CNS; 75.2% in the assay on PC-3 prostate. Also, the growth in the assay with SK-MEL-5 melanoma is 102%; with UACC-62 melanoma it was 103%; with LOX IMVI melanoma, 95.6%; in the assay on SK-MEL-28 melanoma it was 110%; in the assay on SK-MEL-2 melanoma, 84.6%; in the assay with EKVX NSCLC, 68.6%. For the same molecule, the growth in the assay on SN12C renal was 107%; with UO-31 renal it was 82.9%; in the assay on TK-10 renal, 91.1%; in the assay with CCRF-CEM leukemia, 32.2%; in the assay on MOLT-4 leukemia it was 48.9%.
